# Only some compounds are listed: those with a hit (about 12% of all), similar ones and a draw of the others.
# ROMK mod: human ROMK K+ channel modulation, primary screen; P48048; Tet-inducible ROMK, thallium flux fluorescence; actives lie on both sides; B-score at 10 µM; 130,000 compounds, 2% hits; AID 1918;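 active means signal ratio slope over the read window, or its plate-corrected B-score, at least 3 SD from the plate mean, either direction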;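 further: B-score of the F/F0 ratio slope over 7 to 12 s after thallium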
# WT yeast gro inh: growth inhibition of WT yeast, mitochondrial fusion screen; inhibition, % at 10 µM; mitochondrial fusion phenotypic screen, WT strain; 190,000 compounds, 2.1% hits; AID 1362; in the data active means inhibition above about 58%; tested in S. cerevisiae
# L major viab: inhibitors of Leishmania major promastigote growth; Leishmania major promastigotes, resazurin fluorescence viability; inhibition, % at 10 µM; 200,000 compounds, 9% hits; AID 1063; in the data active means inhibition above about 50%;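 further: promastigotes grown with compound for 44 hours at 28 °C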
# Calpain2 inh: blocks pig calpain II enzyme activity | 220,000 compounds, 0.37% hits | purified calpain II, fluorogenic peptide substrate, 30 min | inhibition, % at 16 µM | AID 1236;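 active means inhibition above about 50%, limit read from the data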
# Cl transport mod: modulates chloride dependent transport by human KCC2. KCC2 cells, thallium flux FluoZin-2 fluorescence. B-score of Tl+ flux slope (higher = more flux/activation; lower = inhibition) at 10 µM. 190,000 compounds, 2.2% hits. AID 1456;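 active means thallium flux slope and its plate-corrected score both differing from the plate sample mean at a set confidence after two filtering rounds, in either direction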;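 further: slope of fluorescence scaled to starting intensity during 10 to 20 s after thallium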
# Target sequence (Q9H2X9 whole entry, looked up): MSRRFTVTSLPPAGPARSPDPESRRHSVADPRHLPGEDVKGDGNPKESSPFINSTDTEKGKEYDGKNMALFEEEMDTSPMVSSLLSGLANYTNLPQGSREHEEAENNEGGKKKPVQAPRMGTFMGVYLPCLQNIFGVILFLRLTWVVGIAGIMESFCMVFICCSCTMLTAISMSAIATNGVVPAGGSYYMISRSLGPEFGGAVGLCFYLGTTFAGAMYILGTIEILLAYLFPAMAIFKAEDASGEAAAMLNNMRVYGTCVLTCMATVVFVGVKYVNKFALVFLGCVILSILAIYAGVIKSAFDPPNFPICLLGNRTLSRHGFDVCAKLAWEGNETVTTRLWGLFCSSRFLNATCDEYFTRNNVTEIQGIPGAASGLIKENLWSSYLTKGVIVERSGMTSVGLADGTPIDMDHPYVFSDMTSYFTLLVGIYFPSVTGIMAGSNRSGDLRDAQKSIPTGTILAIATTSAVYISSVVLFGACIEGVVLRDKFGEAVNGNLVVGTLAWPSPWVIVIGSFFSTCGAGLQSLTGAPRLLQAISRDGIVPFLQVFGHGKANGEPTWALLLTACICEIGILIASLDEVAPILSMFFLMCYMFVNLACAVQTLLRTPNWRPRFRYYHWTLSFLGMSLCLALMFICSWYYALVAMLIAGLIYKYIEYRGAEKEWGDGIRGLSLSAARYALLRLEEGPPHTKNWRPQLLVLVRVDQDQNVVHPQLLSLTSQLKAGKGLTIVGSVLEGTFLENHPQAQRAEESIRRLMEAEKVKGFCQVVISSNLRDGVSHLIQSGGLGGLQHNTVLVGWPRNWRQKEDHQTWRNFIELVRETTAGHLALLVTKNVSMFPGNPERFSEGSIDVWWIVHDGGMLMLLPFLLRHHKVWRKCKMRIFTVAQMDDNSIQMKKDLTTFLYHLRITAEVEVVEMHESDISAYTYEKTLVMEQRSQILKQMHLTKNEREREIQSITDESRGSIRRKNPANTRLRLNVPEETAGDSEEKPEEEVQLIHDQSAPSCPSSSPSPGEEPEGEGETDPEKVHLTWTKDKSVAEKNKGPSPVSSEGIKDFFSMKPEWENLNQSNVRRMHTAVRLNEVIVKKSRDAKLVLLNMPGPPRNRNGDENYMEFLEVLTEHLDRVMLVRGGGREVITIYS
# ROMK hit retest: human ROMK channel modulation, retest confirmation; ROMK thallium flux, fluorescence ratio; stronger effect = lower value; normalized thallium flux (F/F0 slope) at 10 µM; 3,000 compounds, 54% hits; shares compounds with ROMK mod;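 active means Flux at 10 µM at least 3 SD below or above vehicle control mean in one or both replicates; inconclusive means no clear call, values can overlap the other calls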
# The depositor's hits bear a star; i = inactive; ? = inconclusive; nt = no result given.
SMILES,ROMK mod,WT yeast gro inh,L major viab,Calpain2 inh,Cl transport mod,ROMK hit retest
O=C1c2ccccc2C(=O)N1CCCn1c(=O)oc2ccccc21,0.786*,28.5,-1.4,21.4,1.28,0.0795
COCCNC(=S)Nc1ccc(Cl)c(Cl)c1,0.351,11.0,7.3,-24.5,0.0896,nt
CCCNC(=O)c1nnsc1S(=O)c1ccc(Cl)cc1 (centres undefined),-6.4*,85.5,100.4*,0.5,0.357,0.0553*
O=C(CCS(=O)(=O)c1ccccc1)Nc1ccccc1-c1nc2ccccc2s1,0.068,-12.6,-4.9,-80.2,-1.1,nt
COc1cc(C)c(Cl)c(C)c1S(=O)(=O)NC1CC(C)(C)NC(C)(C)C1,-2.63*,3.5,19.1,23.7,-0.0719,0.0534*
CN(C)CCOC(c1ccc(Cl)cc1)c1ccccn1 (centres undefined),-0.12,-6.3,23.0,-17.5,0.223,nt
CCCCCCNC(=O)N[C@H](C(=O)NCCC[C@H]1CN2C(=NC[C@H]2C)N1CCC(c1ccccc1)c1ccccc1)C(C)O (some centres undefined),nt,nt,nt,-15.4,-0.0121,0.0611*
Cn1c(CCNC(=O)c2ccc(Cl)c(Cl)c2)nnc1SCc1ccc(Cl)c(Cl)c1,nt,14.2,-1.8,34.2,nt,0.0793
O=c1c2ccccc2nc(-c2ccccc2Cl)n1O,2.78*,1.9,-5.1,-51.9,1.79,0.0712
COc1ccccc1C1C2CCCCC2(O)CCN1CC(=O)Nc1ccccc1 (centres undefined),nt,14.1,8.3,1.8,0.411,nt
COC(=O)c1cc(OC)c(OC)cc1NCC(=O)Nc1ccc(C)cc1,nt,17.3,-10.2,-51.1,1.47,nt
CN(C)c1ccc(/C=N/NC(=O)c2ccccc2Cl)cc1,1.94,-1.0,-3.3,19.2,-0.31,0.0876
CCCS(=O)(=O)c1nnnn1-c1cccc(OC)c1,-8.41*,75.9*,100.1*,-14.2,0.121,0.0462*
CC1CCCCC1NC(=O)CCCn1c(=S)[nH]c2ccccc2c1=O (centres undefined),0.569,-12.8,4.0,12.0,0.469,nt
N#CCCN(Cc1ccccc1)C(=S)NC(=O)c1ccccc1,nt,26.3,5.8,-21.8,nt,nt
CCOc1cc(NC(=S)NCCCN2CCOCC2)c(OCC)cc1NC(=O)c1cccc(C)c1,-0.0111,16.3,-2.4,-133.7,-0.376,nt
Cc1nnc(SC(C(=O)Nc2ccc(Cl)c([N+](=O)[O-])c2)c2ccccc2)[nH]c1=O (centres undefined),-0.311,-10.1,16.3,11.5,-2.13,nt
O=C(Nc1ccc2oc(-c3ccncc3)nc2c1)c1cccs1,nt,17.0,16.0,-216.0,nt,0.0803
CN(C)S(=O)(=O)c1ccc(C(=O)OCCn2cnc3c2c(=O)n(C)c(=O)n3C)cc1,0.512,-4.2,4.9,5.3,0.75,nt
OC1(c2ccc(Cl)c(Cl)c2)C[n+]2ccccc2N1Cc1ccccc1 (centres undefined),-4.02*,nt,nt,-43.0,1.1,0.0584*
CC(=O)N1CCC(=NNc2ccc(S(=O)(=O)N3CCOCC3)cc2[N+](=O)[O-])CC1,nt,-7.0,-1.6,4.5,-0.174,nt
COc1ccc2[nH]c(-c3cccc(F)c3)cc(=O)c2c1,4.03*,-5.6,4.2,-227.4,-1.61,0.0948
N=c1sccn1CC(=O)Nc1ccc(Cl)cc1[N+](=O)[O-],nt,nt,nt,15.7,-0.0687,nt
COc1ccccc1CNCC(=O)Nc1cc(S(=O)(=O)N2CCCCCC2)ccc1Cl,nt,nt,nt,20.7,-1.37,0.0664*
CC1(CCc2ccccc2)NC(=O)N(CC(=O)O)C1=O (centres undefined),nt,nt,nt,6.3,1.99,nt
SMILES,ROMK mod,WT yeast gro inh,L major viab,Calpain2 inh,Cl transport mod,ROMK hit retest
COc1cccc(NC(=O)c2ccc(CN3CCN(c4ccccc4)CC3)cc2)c1,-1.44,-6.9,-3.6,20.1,-1.75,nt
COCCCNc1ccc([N+](=O)[O-])cc1C(=O)Nc1cccc(C)n1,-4.15*,-4.3,10.6,23.6,-1.57,0.0454*
CCOC(=O)c1ccc(NC(=O)COc2ccc(-n3cnnn3)cc2)cc1,1.44,-3.3,-5.2,-54.6,nt,0.0887
O=c1c2ccccc2c(C=Nc2ccc(O)cc2)c(O)n1Cc1ccccc1,-4.59*,nt,nt,-31.0,-0.595,0.0411*
O=C(NC(Nc1ncc(S(=O)(=O)c2ccc([N+](=O)[O-])cc2)s1)(C(F)(F)F)C(F)(F)F)c1ccc(Cl)cc1,-3.01*,21.4,10.0,-169.4,0.0741,0.079
Cn1cc(/C=C2\SC(=S)N(NC(=O)c3ccccc3)C2=O)c2ccccc21,-3.01*,-0.5,-1.3,14.8,-2.55,0.0579*
O=C(Cn1nc(C(=O)O)c2ccccc2c1=O)NC12CC3CC(CC(C3)C1)C2,-0.101,-6.5,-4.2,9.8,-0.433,nt
COc1ccc(/C(CC2OC(=O)c3ccccc32)=N\NC(N)=O)cc1 (centres undefined),-0.358,6.8,-8.6,9.5,-0.29,nt
CCn1c(CNC(=O)c2cccc(C)c2)nc2ccccc21,nt,15.9,0.5,15.2,-0.394,nt
Cc1c(/C=N/NC(=O)C(NC(=O)c2ccc3c(c2)OCO3)C(C)C)c2ccccc2n1C (centres undefined),1.58*,1.1,25.0,-11.1,-0.828,0.0742
O=C(Nc1ccccc1Cl)c1ccc(S(=O)(=O)N2CCOCC2)cc1,nt,3.9,10.4,-1.2,nt,nt
Cc1ccc(-c2c[n+](CC(=O)Nc3nc(-c4ccccc4)cs3)c3n2CCC3)cc1,-4.62*,nt,nt,-22.9,-2.43,0.0597*
Cc1nnc2sc(SCc3ccccc3)nn2c1=O,nt,-26.9,-5.0,15.1,-0.0227,nt
CSc1nc2ccc(NS(=O)(=O)c3ccc([N+](=O)[O-])cc3)cc2s1,nt,nt,nt,-2.7,-1.79,nt
CCC(C)(C)C1CCC2(CC1)NC(=S)N(c1ccccc1)N2 (centres undefined),nt,nt,nt,-9.7,-0.749,nt
CCC(C)Oc1ccccc1C1CC(=O)NC2=C1C(=O)CCC2 (centres undefined),2.77*,5.0,-4.8,-9.5,0.112,0.0925
COc1ccc(CNC(=O)[C@H](C)NC(=O)C2CCN(S(=O)(=O)c3ccc(C)cc3)CC2)cc1,0.67,-27.3,-0.7,4.3,nt,0.0751
Cc1ccc(SC(C)C(=O)NCc2ccncc2)cc1 (centres undefined),2.53*,-9.7,-1.3,29.1,0.515,0.0835
Cc1cccc(Cc2c(C)nc3c(C(=O)N4CCN(Cc5ccc6c(c5)OCO6)CC4)cnn3c2C)c1,nt,8.2,1.5,-86.4,-0.769,0.0461*
O=[N+]([O-])c1cccc(-n2cccc2/C=N/Nc2nc(N3CCCCC3)nc(N3CCCCC3)n2)c1,-2.78,7.0,36.1,-60.2,-0.606,nt
COC(=O)CCN(C(=O)c1ccc(N2CCCCC2)c([N+](=O)[O-])c1)c1ccccn1,-2.05*,1.4,-3.8,16.2,0.125,0.0673*
CCCCOc1ccc2c(c1)/C(=C(\C(Cl)=C(Cl)Cl)[N+](=O)[O-])N2,-5.56*,-11.2,8.6,i,-0.101,0.0541*
Nc1nc(-c2ccccc2)cc(-c2ccccc2O)n1,0.909,-24.5,25.9,6.1,nt,nt
CON1C(=O)C(=O)N(OC)C2CCCCC21 (centres undefined),nt,22.4,13.9,-3.1,-0.0129,?
Cc1cc(C)n(-c2ccc(C(=O)OCC(=O)NCc3ccc(F)cc3)cc2)n1,nt,-3.3,-4.6,3.6,-0.929,nt
O=C1/C(=C\Nc2ccc(OC(F)(F)F)cc2)CCN1c1ncccn1,2.94*,3.4,-1.8,-5.3,nt,0.0832
O=C(c1cc(Cl)cc(Cl)c1)N1CCN(c2cc(C(F)(F)F)nc3ccccc23)CC1,nt,nt,nt,-8.9,-0.0227,nt

# Source: PubChem
